Results taken from the OligoGym collection.

Target: ZDHHC4
Test: pooled miR-30 sensor sort-seq; sequence = guide strand
Details: shRNA
Further: reference of the scale not given here.

Sequence | sensor-assay potency score (higher = more potent)
ATACAGGACAAACAACAGGTAG | -1.34
TACCACTCGTTAGTAGTCTGGT | -0.0383
TAAATCTGACATCACCACCAAG | -0.923
TAAACGGGAACTACAGCTCAAA | -0.745
TTGGAAACATCACTTCATCAAA | -1.15
TTGCTTTTGTTATAATGCCAGG | -1.32
TTTGCTTTTGTTATAATGCCAG | -0.404
TACAGGACAAACAACAGGTAGC | -0.502
TAGAAAGATCTCTTGAAGGTTG | 0.193
ATCTCTTGAAGGTTGCTCCGAA | -0.154
TTATACAGGAAAATATCTGTGC | 0.584
TACTGAATAAGAAAGACCGTGT | 0.745

Target: ZDHHC6
Test: as above
Details: shRNA

Sequence | sensor-assay potency score (higher = more potent)
TGAAATTCACACTTCCTCCAGT | -0.0351
TTTGTCTCCATATAACCAGTAT | -0.758
TTGGTAACCACAACAGTTGTTG | -0.394
TCTTCTATTACTTTATAGCGAA | -0.958
TTCTTGTAGATTTTCAAACTTG | -0.053
TTATTCTTGAAACACCTTCTAT | -0.81
TTTTCTAGGGAACCAACCCCTT | -1.12
ATTTTGTCTCCATATAACCAGT | -1.42
AACTGTTCTATTGTTAAGCTGT | -0.493
